According to PubChem BioAssay (NCATS):
Results filed as inconclusive are left out. The source made the active and inactive calls. The call rests on the fitted dose curve; in most records, active means well fitted curve in the direction sought with a large enough effect; inconclusive means small, poorly fitted or top-dose-only effect, or another doubt; inactive means no such curve, though single readings can be large; an effect the other way counts as inactive or inconclusive.

Legend:
HaCat = assay: Cytotoxic Profiling of Annotated Libraries Using Quantitative High-Throughput Screening (AID 1296008); conditions: Five cell lines viability, CellTiter-Glo ATP luminescence, 48-72 h; max response: active compounds read low; further: nearly all actives have a fitted effect of over 60% in size
Summary of the method: (§1)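 Cells exposed to compounds for 48 or 72 hr at 37 degrees Celsius. Viability read as ATP-coupled luminescence with CellTiter-Glo after 10 min at room temperature.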

KB-3-1 = assay: as above; conditions: Five cell lines viability, CellTiter-Glo ATP luminescence, 48-72 h; max response: active compounds read low
Summary of the method: as §1

NIH3T3 = assay: as above; conditions: Five cell lines viability, CellTiter-Glo ATP luminescence, 48-72 h; max response: active compounds read low
Summary of the method: as §1

C33A = assay: Primary qHTS to identify gynecologic anti-cancer compounds using libraries of approved drugs and bioactive compounds (AID 1345084); conditions: Gynecologic cancer cell panel viability, ATPlite luminescence, 48 h; series mostly up to 57.5 µM; further: nearly all actives have a fitted effect of over 55% in size
Summary of the method: (§2)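 Cytotoxicity screen measuring ATP content by luciferase luminescence. Each compound is applied at five concentrations for 48 h at 37 C with 5% CO2.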

CAOV3 = assay: as above; conditions: Gynecologic cancer cell panel viability, ATPlite luminescence, 48 h; series mostly up to 57.5 µM
Summary of the method: as §2

CASKI = assay: as above; conditions: Gynecologic cancer cell panel viability, ATPlite luminescence, 48 h; series mostly up to 57.5 µM
Summary of the method: as §2

Es-2 = assay: as above; conditions: Gynecologic cancer cell panel viability, ATPlite luminescence, 48 h; series mostly up to 57.5 µM
Summary of the method: as §2

HeLa = assay: as above; conditions: Gynecologic cancer cell panel viability, ATPlite luminescence, 48 h; series mostly up to 57.5 µM
Summary of the method: as §2

Hek293T = assay: as above; conditions: Gynecologic cancer cell panel viability, ATPlite luminescence, 48 h, control line for the selectivity index; series mostly up to 57.5 µM
Summary of the method: as §2

JEG-3 = assay: as above; conditions: Gynecologic cancer cell panel viability, ATPlite luminescence, 48 h; series mostly up to 57.5 µM
Summary of the method: as §2

OV90 = assay: as above; conditions: Gynecologic cancer cell panel viability, ATPlite luminescence, 48 h; series mostly up to 57.5 µM
Summary of the method: as §2
On the % scale 0 is the no-effect control and ±100 the full control effect.

CCc1cc(CN2CC(C(=O)O)C2)sc1-c1noc(-c2ccc(Oc3ccccc3)cc2)n1
inactive: max response (HaCat) -26.8% | max response (KB-3-1) -20.8% | max response (NIH3T3) -43% | Potency (C33A) | Potency (CAOV3) | Potency (CASKI) | Potency (Es-2) | Potency (HeLa) | Potency (Hek293T) | Potency (JEG-3) | Potency (OV90)

O=C(O)C(O[C@@H]1O[C@H](CO[C@@H]2O[C@H](CO)[C@@H](O)[C@H](O)[C@H]2O)[C@@H](O)[C@H](O)[C@H]1O)c1ccccc1 (stereo not given in full)
inactive: max response (HaCat) -3.34% | max response (KB-3-1) 7.09% | max response (NIH3T3) 1.38% | Potency (C33A) | Potency (CAOV3) | Potency (CASKI) | Potency (Es-2) | Potency (HeLa) | Potency (Hek293T) | Potency (JEG-3) | Potency (OV90)

CC(C)CC(=O)O[C@@H]1OC=C(CO[C@@H]2O[C@H](CO)[C@@H](O)[C@H](O)[C@H]2O)[C@H]2[C@@H]3O[C@H]3[C@@](O)(CO)[C@@H]12
inactive: max response (HaCat) 1.46% | max response (KB-3-1) 6.77% | max response (NIH3T3) 2.35% | Potency (C33A) | Potency (CAOV3) | Potency (CASKI) | Potency (Es-2) | Potency (HeLa) | Potency (Hek293T) | Potency (JEG-3) | Potency (OV90)

C[C@@H]1CN(Cc2ncccn2)C[C@H]1c1nc2c(cnn2C2CCOCC2)c(=O)[nH]1
inactive: max response (HaCat) 0.321% | max response (KB-3-1) -1.41% | max response (NIH3T3) -4.05% | Potency (C33A) | Potency (CAOV3) | Potency (CASKI) | Potency (Es-2) | Potency (HeLa) | Potency (Hek293T) | Potency (JEG-3) | Potency (OV90)

CC(C)(O)/C=C/CC(C)(O)C1C(O)CC2(C)C3CCC4C(C)(C)C(=O)CCC4(C)C3CCC12C (stereo not given)
inactive: max response (HaCat) -10.7% | outcome (KB-3-1) | max response (NIH3T3) -0.144% | Potency (C33A) | Potency (CAOV3) | Potency (CASKI) | Potency (Es-2) | Potency (HeLa) | Potency (Hek293T) | Potency (JEG-3) | Potency (OV90)

Cc1ccc(Cc2c(C)nc3nc(SCC(=O)NCCN4CCNCC4)nn3c2C)cc1
inactive: max response (HaCat) -12.4% | outcome (KB-3-1) | max response (NIH3T3) -3.32% | Potency (C33A) | Potency (CAOV3) | Potency (CASKI) | Potency (Es-2) | Potency (HeLa) | Potency (Hek293T) | Potency (JEG-3) | Potency (OV90)

C=C1CCC2C(C)(C(=O)O)CCCC2(C)C1CC/C(=C\CO)CO (stereo not given)
inactive: max response (HaCat) -8.15% | max response (KB-3-1) 8.33% | max response (NIH3T3) 3.98% | Potency (C33A) | Potency (CAOV3) | Potency (CASKI) | Potency (Es-2) | Potency (HeLa) | Potency (Hek293T) | Potency (JEG-3) | Potency (OV90)

C[C@@H]1O[C@@H](O[C@H]2[C@H](OC(=O)[C@]34CCC(C)(C)C[C@H]3C3=CCC5[C@@]6(C)CC[C@H](O[C@@H]7O[C@H](C(=O)O)[C@@H](O)[C@H](O)[C@H]7O[C@@H]7O[C@H](CO)[C@H](O)[C@H](O)[C@H]7O)[C@@](C)(C=O)C6CC[C@@]5(C)[C@]3(C)C[C@H]4O)O[C@H](C)[C@H](O[C@@H]3O[C@H](C)[C@H](O)[C@H](O)[C@H]3O)[C@@H]2O)[C@H](O)[C@H](O)[C@H]1O[C@@H]1OC[C@@H](O)[C@H](O[C@@H]2O[C@H](CO)[C@@H](O)[C@H](O)[C@H]2O)[C@H]1O (stereo not given in full)
inactive: max response (HaCat) -0.834% | max response (KB-3-1) 9.53% | max response (NIH3T3) 3.95% | activity change, negative = cytotoxicity (C33A) 29.4% [at 6.55 µM] | activity change, negative = cytotoxicity (CAOV3) 2.56% [at 6.55 µM] | activity change, negative = cytotoxicity (CASKI) 4.26% [at 6.55 µM] | activity change, negative = cytotoxicity (Es-2) 0.809% [at 6.55 µM] | activity change, negative = cytotoxicity (HeLa) 3.75% [at 6.55 µM] | activity change, negative = cytotoxicity (Hek293T) 8.68% [at 6.55 µM] | activity change, negative = cytotoxicity (JEG-3) -1.59% [at 6.55 µM] | activity change, negative = cytotoxicity (OV90) -26.3% [at 6.55 µM]

O=C(Nc1ccc(S(=O)(=O)Nc2nccs2)cc1)C(c1ccccc1)c1ccccc1
inactive: max response (HaCat) -1.59% | max response (KB-3-1) 5.78% | max response (NIH3T3) 3.11% | Potency (C33A) | Potency (CAOV3) | Potency (CASKI) | Potency (Es-2) | Potency (HeLa) | Potency (Hek293T) | Potency (JEG-3) | Potency (OV90)

CC1(C)CC[C@]2(CO[C@@H]3O[C@H](CO)[C@@H](O)[C@H](O)[C@H]3O)[C@@H](O)C[C@]3(C)C(=CCC4[C@@]5(C)CC[C@H](O[C@@H]6O[C@H](CO[C@@H]7O[C@H](CO[C@@H]8OC[C@@H](O)[C@H](O)[C@H]8O)[C@@H](O)[C@H](O)[C@H]7O)[C@@H](O)[C@H](O)[C@H]6O)C(C)(C)C5CC[C@]43C)[C@@H]2C1 (stereo not given in full)
inactive: max response (HaCat) -32.8% | max response (KB-3-1) -2.27% | max response (NIH3T3) -21.6% | activity change, negative = cytotoxicity (C33A) 4.63% [at 11.6 µM] | activity change, negative = cytotoxicity (CAOV3) 5.01% [at 11.6 µM] | activity change, negative = cytotoxicity (CASKI) -3.94% [at 11.6 µM] | activity change, negative = cytotoxicity (Es-2) 4.96% [at 11.6 µM] | activity change, negative = cytotoxicity (HeLa) -7.27% [at 11.6 µM] | activity change, negative = cytotoxicity (Hek293T) 1.89% [at 11.6 µM] | activity change, negative = cytotoxicity (JEG-3) 1.67% [at 11.6 µM] | activity change, negative = cytotoxicity (OV90) -3.63% [at 11.6 µM]
